Measured values: PubChem BioAssay (EPA / NIEHS)
Where a structure was tested more than once in an assay, its records may differ in their call. Calls of active or inactive are those of the source. The calls were made as follows: active = hit-call score of the fitted dose curve at least 0.9, where 1 is the maximum; inactive = score below 0.9.

read-out: Interferon-gamma inducible Protein 10 (IP10), CXCL10 (gene 3627); assay: BSK_BE3C_IP10: BioMAP Diversity Plus: BE3C Assay for Interferon-gamma inducible Protein 10 (IP10) Biomarker Activity (AID 2283034); details: primary human bronchial epithelial cells; actives raise or lower the signal
Experimental: BSK_BE3C is a cell-based, multiplexed-readout assay that uses bronchial epithelial cell, a human lung primary cell, with measurements taken at 24 hours after chemical dosing in a 96-well plate.BSK_BE3C_IP10 is an assay component measured in the BSK_BE3C assay. It measures IP-10 antibody related to regulation of gene expression using ELISA technology.Data from the assay component BSK_BE3C_IP10 was analyzed into 1 assay endpoint. This assay endpoint, BSK_BE3C_IP10, was analyzed with bidirectional fitting relative to DMSO as the negative control and baseline of activity. Using a type of binding reporter, gain or loss-of-signal activity can be used to understand changes in the signaling as they relate to the gene CXCL10. Furthermore, this assay endpoint can be referred to as a primary readout, because this assay has produced multiple assay endpoints where this one serves a signaling function. To generalize the intended target to other relatable targets, this assay endpoint is annotated to the cytokine intended target family, where the subfamily is chemotactic factor.
The levels of cell surface (or secreted, indicated by the prefix "s") biomarker endpoints were measured by ELISA. Overt cytotoxicity to cells in confluent adherent cultures (all systems other than the BT system) was assessed by measuring total protein levels using sulforhodamine B (SRB) staining in parallel cultures at the time of biomarker measurements, indicated as SRB endpoints. For proliferation assays for adherent cell types, individual cell types are cultured at sub-confluence and relative cell numbers quantified by SRB staining at time points optimized for each system (48 h: 3C and CASM3C systems; 72 h: BT and HDF3CGF systems; 96 h: SAg system). SRB was performed by staining cells with 0.1% SRB after fixation with 10% TCA and reading wells at 560 nm.Viability and proliferation of PBMC (T cells) was quantified by Alamar Blue reduction for the SAg and BT systems. For PBMC viability (referred to as PBMC Cytotoxicity within the assay endpoint names), cells were plated (75,000/well in a 96-well plate) and then chemical samples added for 1 h before addition of activators, SEB and TSST-1 (20 ng/mL final concentration each). Cells were incubated for 90 h. Then, Alamar Blue (20 uL/well) (Invitrogen, Cat DAL1100) was added for 6 h, and the plates were read with a fluorescence microplate reader at 546/580 nm (excitation/emission). For PBMC proliferation, cells were plated and activated as above but incubated for only 16 h prior to addition of Alamar Blue. Plates were read after 6 h.

SMILES | outcome | AC50
O=C(O)C(F)(F)C(F)(F)C(F)(F)C(F)(F)C(F)(F)C(F)(F)C(F)(F)F | inactive | 43.9 µM (active) [middle of 4 runs]
ClC1C(Cl)C(Cl)C(Cl)C(Cl)C1Cl (stereo not given) | inactive | –
CC(C)(C)C(O)C(Oc1ccc(Cl)cc1)n1cncn1 (stereo not given) | inactive | –
CCS(=O)(=O)c1cccnc1S(=O)(=O)NC(=O)Nc1nc(OC)cc(OC)n1 | inactive | –
CC(C)OC(=O)Nc1cccc(Cl)c1 | inactive | –
CCCN(CCOc1c(Cl)cc(Cl)cc1Cl)C(=O)n1ccnc1 | – | 29.9 µM (active)
O=C(O)COc1ccc(Cl)cc1Cl | inactive | –
COP(=S)(OC)Oc1ccc(SC)c(C)c1 | inactive | –
CCc1ccc(C(=O)NN(C(=O)c2cc(C)cc(C)c2)C(C)(C)C)cc1 | inactive | –
CC(C)N(C(=O)COc1nnc(C(F)(F)F)s1)c1ccc(F)cc1 | inactive | –
Cc1cc(C)nc(NC(=O)NS(=O)(=O)c2ccccc2C(=O)OC2COC2)n1 | inactive | –
CCN(CC)C(=O)SCc1ccc(Cl)cc1 | inactive | –
COC(=O)c1ccccc1S(=O)(=O)NC(=O)N(C)c1nc(C)nc(OC)n1 | inactive | –
CNC(=O)CSP(=S)(OC)OC | inactive | –
Oc1cc(Cl)ccc1Oc1ccc(Cl)cc1Cl | – | 29.3 µM (active) [middle of 4 runs]
O=S(=O)(O)C(F)(F)C(F)(F)C(F)(F)C(F)(F)C(F)(F)C(F)(F)C(F)(F)C(F)(F)F | – | 17.3 µM (active) [middle of 7 runs]
CN1CSC(=S)N(C)C1 | inactive | –
CCOCN(C(=O)CCl)c1c(C)cccc1CC | – | 16.5 µM (active)
COC(=O)c1ccccc1CS(=O)(=O)NC(=O)Nc1nc(OC)cc(OC)n1 | inactive | –
[2H]C1([2H])[n+]2ccccc2-c2cccc[n+]2C1([2H])[2H] | inactive | –

SMILES | outcome | AC50
Oc1ccc(Cl)cc1Cc1ccccc1 | – | 35.3 µM (active) [middle of 7 runs]
CNC(=O)Oc1ccccc1OC(C)C | inactive | –
C#CCN1C(=O)COc2cc(F)c(N3C(=O)C4=C(CCCC4)C3=O)cc21 | inactive | –
CCC(C)(NC(=O)c1cc(Cl)c(C)c(Cl)c1)C(=O)CCl (stereo not given) | – | 34 µM (active)
COc1cc(OC)nc(NC(=O)NS(=O)(=O)c2cc(NC=O)ccc2C(=O)N(C)C)n1 | inactive | –
CC[C@H](C)[C@H]1O[C@]2(C=C[C@@H]1C)C[C@@H]1C[C@@H](C/C=C(\C)[C@@H](O[C@H]3C[C@H](OC)[C@@H](O[C@H]4C[C@H](OC)[C@@H](O)[C@H](C)O4)[C@H](C)O3)[C@@H](C)/C=C/C=C3\CO[C@@H]4[C@H](O)C(C)=C[C@@H](C(=O)O1)[C@]34O)O2 (tested in a mixture with another compound) | – | 5.96 µM (active)
CCOC1Oc2ccc(OS(C)(=O)=O)cc2C1(C)C (stereo not given) | inactive | –
O=C(Nc1ccccc1)Nc1cnns1 | inactive | –
O=C(O)CCCOc1ccc(Cl)cc1Cl | inactive | –
N#Cc1c(Cl)c(Cl)c(Cl)c(C#N)c1Cl | – | 2.35 µM (active)
Clc1ccccc1-c1nnc(-c2ccccc2Cl)nn1 | inactive | –
N#CN | inactive | –
Cc1[nH]c(=O)n(C(C)(C)C)c(=O)c1Cl | inactive | –
O=S1OCC2C(CO1)C1(Cl)C(Cl)=C(Cl)C2(Cl)C1(Cl)Cl (stereo not given) | – | 17.8 µM (active)
OCCOc1ccccc1 | inactive | –
COC(=O)c1ccccc1S(=O)(=O)NC(=O)Nc1nc(C)nc(OC)n1 | inactive | –
CCC(C)(C)C(=O)OC1=C(c2ccc(Cl)cc2Cl)C(=O)OC12CCCCC2 | – | 31.3 µM (active)
O=C(NC(=O)c1c(F)cccc1F)Nc1ccc(OC(F)(F)C(F)OC(F)(F)F)c(Cl)c1 (stereo not given) | inactive | –
CCC(C)Nc1c([N+](=O)[O-])cc(C(C)(C)C)cc1[N+](=O)[O-] (stereo not given) | inactive | –
